PLCb3 inh – human PLC-beta3 inhibitors, primary screen, biochemical, fluorescence; AID 720704, 2013; actives 0.18% (n = 370,000); Purified PLC-beta3, fluorogenic substrate; inhibition, % at 12.2 µM; in the data active means inhibition above about 11%
AHR act – AHR activators, primary screen, cell-based, luminescence, luciferase reporter, human; activation, % at 5 µM; AID 2796, 2010; actives 2.5% (n = 320,000); Aryl hydrocarbon receptor (Homo sapiens), P35869; AHR-responsive luciferase reporter cells; in the data active means activation above about 47%
Target sequence (P35869 whole entry, looked up): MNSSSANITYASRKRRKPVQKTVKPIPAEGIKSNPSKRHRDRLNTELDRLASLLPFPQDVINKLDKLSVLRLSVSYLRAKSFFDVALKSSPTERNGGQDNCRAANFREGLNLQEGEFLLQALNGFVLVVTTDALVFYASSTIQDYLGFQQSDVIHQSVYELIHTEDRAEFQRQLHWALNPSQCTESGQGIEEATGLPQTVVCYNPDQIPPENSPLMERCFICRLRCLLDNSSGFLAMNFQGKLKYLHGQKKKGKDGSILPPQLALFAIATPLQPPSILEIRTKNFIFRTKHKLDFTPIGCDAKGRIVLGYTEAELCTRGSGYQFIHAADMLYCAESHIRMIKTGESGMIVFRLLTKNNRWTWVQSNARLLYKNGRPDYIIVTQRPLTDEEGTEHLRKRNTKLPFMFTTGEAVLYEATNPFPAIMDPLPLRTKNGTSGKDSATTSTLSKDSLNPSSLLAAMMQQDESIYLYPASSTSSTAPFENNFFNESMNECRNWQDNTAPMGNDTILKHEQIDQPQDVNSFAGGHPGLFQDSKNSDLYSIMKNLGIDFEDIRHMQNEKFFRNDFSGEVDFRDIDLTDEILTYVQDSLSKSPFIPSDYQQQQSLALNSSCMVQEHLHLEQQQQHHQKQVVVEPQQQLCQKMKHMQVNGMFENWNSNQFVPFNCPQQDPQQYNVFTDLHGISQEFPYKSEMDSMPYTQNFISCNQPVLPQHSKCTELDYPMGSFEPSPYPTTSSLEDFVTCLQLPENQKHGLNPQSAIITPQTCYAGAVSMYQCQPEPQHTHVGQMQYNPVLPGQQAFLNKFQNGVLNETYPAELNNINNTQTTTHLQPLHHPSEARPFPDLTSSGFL
HIF activator – HIF pathway transcriptional activators, primary screen, cell-based, U2OS HRE-luciferase, luminescence; actives 0.32% (n = 300,000); activation, % at 7.5 µM (by protocol); AID 1910, 2009; U2OS HRE-luciferase reporter; normalized: DMSO 0%, desferrioxamine 100%;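 active means mean activation of at least 10% of the iron chelator positive control signal, with at least half of replicates also reaching 10%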
Yeast superoxide – reduction of superoxide in aged yeast, primary screen, HTS; S. cerevisiae aged cells, superoxide DHE fluorescence; hits give low values; superoxide response (% of plate mean), % at 10 µM; actives 0.18% (n = 330,000);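 active means superoxide response under a set limit, about three screen SD below normal, cut at about 65% in these data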;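 further: yeast aged for seven days with compound at 30 °C before DHE staining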
PLC-gamma1 inh – PLC-gamma1 enzyme inhibitors, primary screen, biochemical, fluorescence, purified enzyme; 1-phosphatidylinositol 4,5-bisphosphate phosphodiesterase gamma-1 (Homo sapiens), P19174; fluorogenic substrate; inhibition, % at 12.2 µM; actives 0.84% (n = 370,000); AID 720700, 2013; in the data active means inhibition above about 9.5%
HGIII-sPLA2 inh – human group III sPLA2 inhibitors, primary screen, biochemical, QFRET, BODIPY PC-A2 liposome substrate | Group 3 secretory phospholipase A2 (Homo sapiens), Q9NZ20 | QFRET BODIPY PC-A2 liposome hydrolysis, fluorescence | inhibition, % at 12.2 µM | actives 0.56% (n = 370,000) | AID 743126, 2013;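 active means inhibition above mean plus 3 SD of compounds lying within the high and low control bounds, cut at about 19% in these data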
Superoxide pick – superoxide lowering in aged yeast cells, confirmation, cherry picked compounds; shares compounds with Yeast superoxide; S. cerevisiae aging, superoxide DHE fluorescence; hits give low values; superoxide response (% of plate), % at 10 µM; actives 1% (n = 850); AID 434994, 2010;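 active means superoxide signal below 65% of the plate average of sample wells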;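 further: cells aged with compound for 7 days at 30 degrees C before staining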
DHE fluor count – DHE quenching or ROS scavenging interference in aged yeast, artefact control for yeast caloric restriction mimetic project, S. cerevisiae BY4741, flow cytometry. 850 tested, under 10 active. fluorescence response, % at 10 µM. shares compounds with Yeast superoxide. DHE fluorescence; hits give low values;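 active means fluorescence response below 15%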;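 further: lower means stronger quenching of DHE signal or ROS scavenging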
Numbers stand for hits; - = inactive; . = no result given. The list is not random: actives were taken first. Their share in the collection is about 3.9%.

SMILES | PLCb3 inh | AHR act | HIF activator | Yeast superoxide | PLC-gamma1 inh | HGIII-sPLA2 inh | Superoxide pick | DHE fluor count
Nc1c(NCc2ccccc2)c(=O)c1=O | - | - | - | 63 | - | - | - | -
CC(=O)n1c2ccccc2c2ccccc21 | - | - | - | - | - | - | - | -
Cn1ccnc1SCC(=O)N(C1CCCCC1)C1CCCCC1 | - | - | - | - | - | - | . | .
CCOc1ccc(-c2nc(CN(Cc3ccccc3)C[C@@H]3CCC(=O)N3)c(C)o2)cc1 | - | - | - | - | - | - | . | .
CN(C(=O)CSc1nc(O)cc(=O)n1-c1ccccc1F)c1ccccc1 | - | - | - | 49.7 | - | - | - | -
Cc1ccc(S(=O)(=O)NOCc2ccccc2)cc1 | - | . | . | - | - | - | . | .
CCOC(=O)c1ccc(NC(=O)Nc2ccn(C)n2)cc1 | . | - | - | 62.9 | . | . | - | -
COCCNC(=O)c1ccc(N2CC3CC(C2)c2cccc(=O)n2C3)c(NC(=O)c2ccc(C(C)(C)C)cc2)c1 (stereo not given) | - | . | . | . | - | - | . | .
Cc1c(C(=O)N2CCOCC2)sc2ncnc(N3CCc4ccccc4C3)c12 | - | - | - | - | - | - | . | .
O=C(NC(=O)N1CCCC1)c1csnn1 | - | - | - | 64 | - | - | - | -
CCC(C)(C)c1ccc(OCCCC[n+]2ccccc2)c(C(C)(C)CC)c1 | - | - | - | - | - | - | - | -
Cc1ccc(-c2csc(NC(=O)c3ccc(F)cc3)c2C(=O)O)cc1 | - | - | - | 64.5 | - | - | - | -
CC(C)=CCOc1c2ccoc2c(OCC=C(C)C)c2oc(=O)ccc12 | - | - | . | - | - | - | . | .
COc1ccc(/C=N/NC(=O)CCN2CCN(c3ccccc3)CC2)c(OC)c1OC | - | - | - | 62.3 | - | - | - | -
O=c1[nH]c(-c2ccccn2)nc2ccccc12 | - | - | - | - | - | - | . | .
O=C1NC[C@H](Cc2ccccc2)N(C[C@@H]2CCCN2C[C@H](Cc2ccccc2)N2C[C@H](Cc3ccccc3)N(CC3CCCCC3)C(=O)C2=O)C1=O | - | . | . | . | - | - | . | .
O=C1C=C(NC2=CC3OC(c4ccccc4)OCC3OC2=O)CCC1 (stereo not given) | - | - | - | 60.1 | - | - | - | -
O=C1CSC(=S)N1N=Cc1ccc(Cl)s1 | - | . | . | . | - | - | . | .
Cc1ccc(-n2nnc(-c3ccnc4ccccc34)n2)cc1 | - | - | - | - | - | - | . | .
Cc1cccc2c1cnn2C(=O)Nc1ccc(Br)cc1F | - | - | - | - | - | - | . | .
COCCCN1C(=O)N(c2ccccc2)C(=O)C1CC(=O)Nc1ccc(F)cc1 (stereo not given) | - | - | - | 62.5 | - | - | - | -
CCC(Sc1nc2n[nH]c(C)c2c(=N)n1-c1ccc(C)c(Cl)c1)C(=O)N1CCOCC1 (stereo not given) | . | - | - | - | . | . | . | .
COc1ccc(CCCNC(=O)C2Cc3c(-c4ccc(NC(C)=O)cc4)ccnc3O2)cc1 (stereo not given) | - | . | . | . | - | - | . | .
NCCC(=O)Nc1ccc(Cl)cc1C(=O)c1ccc[nH]1 | - | . | . | . | - | - | . | .
c1ccc2nc3ccccc3nc2c1 | - | - | - | 64 | - | - | - | -
SMILES | PLCb3 inh | AHR act | HIF activator | Yeast superoxide | PLC-gamma1 inh | HGIII-sPLA2 inh | Superoxide pick | DHE fluor count
CC(=O)Nc1ccccc1NC(=O)c1ccc2c(c1)OCO2 | - | . | . | . | - | - | . | .
O=C(O)C1CCCN1S(=O)(=O)c1ccc(Cl)cc1 (stereo not given) | - | - | - | - | - | - | - | -
Nc1ccccc1N1CCN(C(=O)c2ccccc2)CC1 | - | - | - | - | - | - | - | -
N#C/C(=N\Nc1c(Cl)cccc1Cl)C(=O)NN | - | - | - | - | - | - | - | -
O=c1cc2c(nn1Cc1ccc(F)cc1)-c1ccccc1CC2 | - | - | - | 59 | - | - | - | -
Cc1cccc(CNc2ncnc3ccc(-c4ccccc4Cl)cc23)c1 | - | - | . | - | - | - | . | .
COC(=O)C1=CC(=O)C=C(OC)[C@@]12Oc1cc(C)cc(OC)c1C2=O | - | . | . | . | - | - | . | .
CCOc1ccc(NC(=S)Nc2ccc(OC)cc2)cc1 | - | - | - | - | - | - | . | .
C/C(=N\NC(=O)C(C)n1nc(C)c([N+](=O)[O-])c1C)c1ccccc1O (stereo not given) | - | - | - | - | - | - | . | .
Cc1ccc(S(=O)(=O)N(CC(=O)Nc2ccc(C(N)=O)cc2)C(=O)N2CCN(C)CC2)cc1 | - | - | - | 64.9 | - | - | - | -
CCCCCc1ccc(OCCCC[n+]2cccc(C)c2)c(CCCCC)c1 | - | - | - | - | - | - | - | -
COc1ccc(-c2cc(=O)[nH]c(=S)[nH]2)cc1 | - | - | - | - | - | - | . | .
O=C(CC[C@H]1O[C@@H](n2cnc3c(NC(=O)c4ccccc4)ncnc32)[C@H](O)[C@@H]1O)NCC1CCN(Cc2ccccc2)CC1 | - | . | . | . | - | - | . | .
CCN(Cc1ccccc1)S(=O)(=O)c1ccc(C(=O)Nc2nnc(C)o2)cc1 | - | - | - | - | - | - | - | -
Cc1nnsc1C(=O)NNC(=O)c1ccc(C(F)(F)F)cc1 | - | - | - | 63.5 | - | - | - | -
COCCCNC1=C(Cl)C(=O)c2ccccc2C1=O | - | - | - | - | - | - | . | .
Cc1nc2cc(-c3ccc(F)cc3)[nH]n2c(=O)c1C | - | - | - | - | - | - | - | -
CC(=O)N(Cc1ccccc1)C(CC(=O)NCc1ccccc1)C(=O)O (stereo not given) | - | . | . | . | - | - | . | .
CC(C)OC(=O)c1ccc2nc3ccccc3nc2c1 | - | - | - | 53 | - | - | - | -
CCOC(=O)c1ccc(N=CC2=C(O)CC(C)(C)CC2=O)cc1 | - | - | - | - | - | - | . | .
CN(Cc1ccccc1)C(=O)OCc1cn(Cc2ccccc2Cl)nn1 | - | . | . | . | - | - | . | .
COc1ccc(OC)c(Nc2nc(-c3sc(N)nc3C)cs2)c1 | - | - | - | - | - | - | . | .
CCc1cccc(C)c1NC(=O)COC(=O)c1ccc2c(c1)S(=O)(=O)c1ccccc1C2=O | - | - | - | 58.5 | - | - | - | -

From PubChem BioAssay
